An excerpt weighted towards active compounds, which were near 4.6% of everything screened.
ssDAF-12 act: activates DAF-12 receptor from parasite S. stercoralis. activation, % at 6.8 µM. AID 652126. 370,000 tested, 1% active. HEK293 ssDAF-12/GRIP1 lit1-tk-luc reporter, luminescence; % of 3 µM dafachronic acid response;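 active = activation above the mean over all tested compounds plus 3 SD, cut at about 0.9% in these data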;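 also: 0% = DMSO-only wells and 100% = 3 µM delta7-dafachronic acid wells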
DAX1 inh-1: inhibits human nuclear receptor DAX1. P51843. HEK293 Gal4-DAX1 luciferase reporter, luminescence. inhibition, % at 6.75 µM. 340,000 tested, 0.99% active. AID 504766;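 active = inhibition above the mean over all tested compounds plus 3 SD, cut at about 4.2% in these data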;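 also: 0% = DAX1-transfected cells with DMSO and 100% = empty-vector control cells with DMSO; inhibition shows as a rise in luminescence from relieved DAX1 repression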
Target sequence (P51843 207-470 limits assumed): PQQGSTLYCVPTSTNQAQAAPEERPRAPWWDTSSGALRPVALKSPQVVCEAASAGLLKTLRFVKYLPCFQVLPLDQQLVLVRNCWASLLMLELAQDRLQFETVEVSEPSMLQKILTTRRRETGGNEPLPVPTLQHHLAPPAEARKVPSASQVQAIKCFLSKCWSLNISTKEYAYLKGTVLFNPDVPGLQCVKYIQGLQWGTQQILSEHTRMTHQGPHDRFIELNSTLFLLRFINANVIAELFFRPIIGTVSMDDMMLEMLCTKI
hcDAF12 agonist: activators of H. contortus DAF-12 nuclear receptor. HEK293 hcDAF-12 lit1-tk-luc reporter, luminescence; 0% DMSO, 100% Δ7-dafachronic acid. activation, % at 6.8 µM. 370,000 tested, 1.4% active. AID 652067;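 active = activation above the mean of all tested compounds plus 3 SD, cut at about 5.5% in these data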;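 also: 100% = response to 3 µM Δ7-dafachronic acid high control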
DAX1 inh-2: inhibitors of DAX1 repression of SF-1 activated StAR promoter; inhibition, % at 6.8 µM; HEK293T StAR-luciferase reporter, SF-1/DAX-1 repression relief; 370,000 tested, 1.1% active;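 active = inhibition above the mean over all tested compounds plus 3 SD, cut at about 3.6% in these data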;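 also: 0% = DAX-1 cells with DMSO and 100% = cells lacking DAX-1 with DMSO; higher inhibition means more luminescence from relief of DAX-1 repression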
Wee1 degr inh: blocks degradation of human Wee1 kinase; P30291; HeLa Luc-Wee1K328M stability, luciferase luminescence; 100% = proteasome inhibitor MG132 effect; reporter increase, % at 5 µM; 220,000 tested, 1.2% active; AID 1321;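 active = activation above the mean of all tested compounds plus 3 SD, set per screening run, cut at about 8.8% in these data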;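 also: cells exposed to compound for 20 h before luminescence read; 0% = DMSO alone and 100% = MG132 at 30 µM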
hgDAF12 agonist: activates the H. glycines DAF-12 receptor ligand-binding domain; HEK293 GAL4-hgDAF12 UAS-luciferase reporter, agonist luminescence; normalized to butyrate control; activation, % at 6.8 µM; 370,000 tested, 1.8% active; AID 687014;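 active = activation above a cutoff set at the mean of all screened compounds plus 3 SD, cut at about 10% in these data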;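 also: 0% = DMSO wells and 100% = sodium butyrate wells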
LXRb hcDAF ctr: LXR-beta agonism as hcDAF-12 counter-screen; AID 743027; HEK293 Gal4-LXR tk-luc reporter, luminescence, 24 h; normalized: DMSO 0%, positive control 100%; activation, % at 6.8 µM; 3,400 tested, under 10 active; shares compounds with hcDAF12 agonist;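 active = mean percent activation of the reporter above a cutoff set as the average over tested compounds plus their standard deviation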
Target sequence (P55055 whole entry, looked up, the tested form may be a part): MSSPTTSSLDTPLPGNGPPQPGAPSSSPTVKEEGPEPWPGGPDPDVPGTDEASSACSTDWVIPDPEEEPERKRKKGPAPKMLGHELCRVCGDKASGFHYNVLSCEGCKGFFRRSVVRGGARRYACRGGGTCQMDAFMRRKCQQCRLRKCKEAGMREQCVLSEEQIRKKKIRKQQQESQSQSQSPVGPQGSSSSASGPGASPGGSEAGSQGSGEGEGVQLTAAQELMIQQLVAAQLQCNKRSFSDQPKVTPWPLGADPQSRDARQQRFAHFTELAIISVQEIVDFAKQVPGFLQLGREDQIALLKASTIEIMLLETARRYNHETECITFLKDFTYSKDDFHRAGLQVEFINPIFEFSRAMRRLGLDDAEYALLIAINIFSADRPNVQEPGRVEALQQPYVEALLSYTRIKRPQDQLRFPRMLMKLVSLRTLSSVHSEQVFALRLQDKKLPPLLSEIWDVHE
hcDAF12 conf: hcDAF-12 agonism, confirmation assay | shares compounds with hcDAF12 agonist | HEK293 hcDAF-12 lit1-tk-luc reporter, luminescence; % of Δ7-dafachronic acid response | activation, % at 6.8 µM | 3,400 tested, 61% active | AID 743032;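 active = mean activation across triplicate tests above the threshold derived from the earlier primary screen, cut at about 5.5% in these data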;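 also: 0% = DMSO only wells and 100% = 3 µM Δ7-dafachronic acid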
* = called active by the depositor; . = no result given.

SMILES	ssDAF-12 act	DAX1 inh-1	hcDAF12 agonist	DAX1 inh-2	Wee1 degr inh	hgDAF12 agonist	LXRb hcDAF ctr	hcDAF12 conf
COc1ccc(-c2oc(=O)c3cc(OC)c(OC)cc3c2-c2ccc3c(c2)OCO3)cc1	-0.9	0.5	-0.7	0.1	.	1.5	.	.
COc1ccccc1NC(=O)c1oc2ccccc2c1C	2.2*	3.0	7.0*	-0.7	.	8.9	0.1	6.7*
CCN(CCO)C(=O)CC1C(=O)NCCN1Cc1c(F)cccc1Cl (centres undefined)	-0.2	2.1	10.6*	0.3	2.6	-4.3	-0.3	0.5
COc1ccc(O)c(-c2cc(-c3ccccc3Cl)[nH]n2)c1	0.4	2.5	7.5*	0.6	.	7.0	0.4	4.3
Cc1c(P(=S)(c2ccccc2)c2ccccc2)[n+]2ccccc2n1CCc1ccccc1	-1.3	.	-3.1	-3.5	.	-3.2	.	.
c1ccc2c(c1)ncc1cccn12	1.5*	0.5	6.7*	0.5	-2.1	4.8	-0.2	4.4
Cc1cc(C)c(S(=O)(=O)NCCn2c(C)cc3ccccc32)c(C)c1	0.8	-0.2	7.1*	-1.2	-2.4	7.9	-0.2	0.1
Clc1c(CSc2nc3ccccc3o2)nc2ccccn12	0.8	0.5	7.0*	4.2*	4.1	10.5*	1.2	7.0*
CN(CCO)c1cccc2c1S(=O)(=O)N(Cc1cn(Cc3ccc(Cl)cc3)nn1)Cc1ccccc1O2	-1.4	.	-0.7	-1.9	.	-1.3	.	.
NNc1nc2sc3c(c2c(=O)n1Cc1ccccc1)CCC3	-1.5	1.1	1.1	0.7	-3.1	1.8	.	.
O=C(C[C@H]1CC[C@H]2[C@@H](COC[C@@H](O)CN2Cc2cc(F)ccc2F)O1)NCc1ccc(Cl)cc1	-1.0	.	-0.2	1.4	.	2.0	.	.
CC(=O)c1c(C)[nH]c(C(=O)OCC(=O)Nc2cc(Cl)ccc2[N+](=O)[O-])c1C	-0.8	-0.7	7.0*	0.4	1.9	0.8	-0.5	-0.1
O=C(O)CCC(C(=O)O)N1C(=O)C2C3CCC(C3)C2C1=O (centres undefined)	-0.7	0.8	1.1	-0.7	.	-1.6	.	.
Nc1nc2c(-c3ccc(Br)cc3)nnn2c2ccccc12	1.0*	4.1	7.7*	1.2	.	11.2*	2.0	22.3*
Cc1[nH]n(C(N)=S)c(=O)c1N=Nc1ccc2ccccc2c1	1.3*	1.0	15.2*	2.8	7.6	12.6*	0.8	9.0*
N#Cc1ccc(CSc2ccc(S(=O)(=O)N3CCCCCC3)cn2)cc1	-0.8	-0.2	-1.5	-1.3	.	-1.4	.	.
O=C(O)Cn1cc(/C=N/Nc2ccc([N+](=O)[O-])cn2)c2ccccc21	1.4*	5.4*	7.9*	0.3	.	6.8	-0.1	4.2
CN1CCC/C1=C/C=C1\SC(=S)NC1=O	-0.9	2.8	7.0*	0.6	1.7	0.9	0.2	3.1
Cc1cccc(OCCCC(=O)Nc2nccs2)c1C	-1.1	-1.8	-1.1	0.0	-1.0	1.5	.	.
Cn1c(C(C#N)C(=O)c2ccco2)nc2ccccc21 (centres undefined)	0.6	1.0	7.2*	1.8	0.7	3.6	0.4	9.6*
CCCc1cc(=O)oc2cc(C)cc(OCC(=O)Nc3ccccn3)c12	-1.6	0.2	-0.1	-1.0	.	1.8	.	.
CC1CC1C(=O)OCC(=O)Nc1cc(S(=O)(=O)N2CCCCC2)ccc1Cl (centres undefined)	-0.7	0.2	1.6	0.0	.	-0.4	.	.
CCOC(=O)Cc1nc(N2CCCN(C(C)=O)CC2)c2c(C)c(C(=O)OCC)sc2n1	-1.6	.	6.9*	-1.3	.	0.2	-0.4	-1.9
N#C/C(=C/c1ccc(N2CCCCC2)cc1)c1cccc(F)c1	-0.9	0.2	8.8*	1.0	0.2	6.6	0.8	1.8
Cc1ccnc(NS(=O)(=O)c2ccc(NC(=O)c3ccc(S(=O)(=O)N4CC(C)OC(C)C4)cc3)cc2)n1 (centres undefined)	-1.2	0.1	19.4*	1.3	-1.9	0.1	-0.1	0.9
SMILES	ssDAF-12 act	DAX1 inh-1	hcDAF12 agonist	DAX1 inh-2	Wee1 degr inh	hgDAF12 agonist	LXRb hcDAF ctr	hcDAF12 conf
O=C1c2cccc3cccc(c23)C(=O)N1CCc1ccccc1	2.1*	1.5	14.5*	1.5	0.7	8.4	0.7	9.4*
C/C=C/c1ccc(OCC(=O)N(CCOC)c2c(N)n(CCCC)c(=O)[nH]c2=O)c(OC)c1	-1.2	0.6	-0.2	3.6	.	0.5	.	.
O=C(C[C@H]1C[C@@H]2c3cc(NC(=O)c4ccc5c(c4)OCO5)ccc3O[C@@H]2[C@H](CO)O1)NCc1cc(F)ccc1F	-1.6	1.1	-1.8	-0.6	.	-3.1	.	.
Cn1ncc(Cl)c1C(=O)NCc1ccc2c(c1)OCO2	-1.0	-0.9	-1.8	-6.6	.	-1.2	.	.
CN(C)S(=O)(=O)c1ccc(NC(=O)CSc2nnc(-c3ccco3)o2)cc1	-1.6	1.2	0.7	1.4	.	-1.8	.	.
O=[N+]([O-])c1ccccc1N/N=C/c1c[nH]c2ccccc12	2.5*	3.1	10.7*	2.7	2.3	20.6*	1.4	17.2*
O=C(O)CCCc1nc2ccccc2s1	-1.0	-0.3	-2.4	0.5	-0.4	1.6	.	.
O=C(NC1CCCCC1)C(=S)NCCc1ccccc1	-1.6	1.4	-1.3	0.0	-2.9	-2.0	.	.
CN(C)c1cccc(C(=O)Nc2cccc(F)c2)c1	-0.1	2.1	0.7	1.1	1.6	6.7	.	.
C=CCN(CC=C)C(=S)NC(=O)/C=C/c1ccc(C)cc1	-2.0	-0.8	-2.3	-0.2	-0.4	1.7	.	.
COc1ccc(OCc2cc(C(=O)N3CCCC(CO)C3)no2)c2ccccc12 (centres undefined)	1.4*	0.7	7.8*	3.1	.	9.8	0.8	9.5*
COc1cc(Cc2nc3ccc(S(=O)(=O)N4CCOCC4)cc3[nH]2)cc(OC)c1OC	-1.5	-0.1	8.0*	-0.7	0.5	1.3	-0.3	-0.6
O=C(NC(=S)Nc1nc2c(s1)CSc1ccccc1-2)c1ccccc1	0.2	0.6	7.1*	-0.4	-1.1	5.4	-0.2	7.6*
COc1ccccc1NC(=O)c1ccc(NS(=O)(=O)c2cccc3cccnc23)cc1	-0.5	-1.6	-3.4	-0.5	-3.1	-3.6	.	.
Cc1cc(=O)[nH]c(N/N=C/c2c[nH]c3ccccc23)n1	-0.3	0.9	7.2*	0.7	-1.1	3.8	0.1	2.5
CC(=O)Nc1cccc(-c2ccnc3c2CC(C)(C(=O)Nc2ccc(C(C)C)cc2)O3)c1 (centres undefined)	-1.9	.	-1.3	-2.1	.	1.4	.	.
CC(C)(C)c1ccc(C(=O)N2CCC2(C)C(=O)NCC(F)(F)F)cc1 (centres undefined)	-1.6	.	-1.4	-0.4	.	-1.9	.	.

Compound activity: PubChem, The Scripps Research Institute Molecular Screening Center
